Experimental findings from the supplement of paper PMC6992640 are described below.

The structures appear in SMILES notation.

For this experiment, the system named is WHIM30 (cells of a triple-negative basal-like breast cancer xenograft). The experiment in a line: cell viability of combination (% of vehicle); higher = less cytotoxic. Particulars: 1 µM; 72 h; partner dose: 10 nM. The procedure: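 PDX cells were treated for 72 h with each drug at 1 µM plus carfilzomib (10 nM; 100 nM for WHIM2). Luciferase viability is expressed as percent of vehicle.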
Take `O=C(NC1CCN(CCCCC2(C(=O)NCC(F)(F)F)c3ccccc3-c3ccccc32)CC1)c1ccccc1-c1ccc(C(F)(F)F)cc1` [Lomitapide] + CC(C)C[C@H](NC(=O)[C@H](CCc1ccccc1)NC(=O)CN1CCOCC1)C(=O)N[C@@H](Cc1ccccc1)C(=O)N[C@@H](CC(C)C)C(=O)[C@@]1(C)CO1 [Carfilzomib]: the “cell viability of combination” value is 9.93.
Under `Cl.Fc1ccc(C2CCNCC2COc2ccc3c(c2)OCO3)cc1` (stereo not given) [Paroxetine HCl] + CC(C)C[C@H](NC(=O)[C@H](CCc1ccccc1)NC(=O)CN1CCOCC1)C(=O)N[C@@H](Cc1ccccc1)C(=O)N[C@@H](CC(C)C)C(=O)[C@@]1(C)CO1 [Carfilzomib] stands 12.9.
Under `CN(C)CC=CC(=O)Nc1cc2c(Nc3ccc(F)c(Cl)c3)ncnc2cc1OC1CCOC1.O=C(O)C=CC(=O)O.O=C(O)C=CC(=O)O` (stereo not given) [Afatinib dimaleate] + CC(C)C[C@H](NC(=O)[C@H](CCc1ccccc1)NC(=O)CN1CCOCC1)C(=O)N[C@@H](Cc1ccccc1)C(=O)N[C@@H](CC(C)C)C(=O)[C@@]1(C)CO1 [Carfilzomib] stands 12.9; under `Nc1ccn(C2OC(CO)C(O)C2O)c(=O)n1` (stereo not given) [Cytarabine] + CC(C)C[C@H](NC(=O)[C@H](CCc1ccccc1)NC(=O)CN1CCOCC1)C(=O)N[C@@H](Cc1ccccc1)C(=O)N[C@@H](CC(C)C)C(=O)[C@@]1(C)CO1 [Carfilzomib], 19.3; under `CC(C)c1nc(CN(C)C(=O)NC(C(=O)NC(Cc2ccccc2)CC(O)C(Cc2ccccc2)NC(=O)OCc2cncs2)C(C)C)cs1` (stereo not given) [Ritonavir] + CC(C)C[C@H](NC(=O)[C@H](CCc1ccccc1)NC(=O)CN1CCOCC1)C(=O)N[C@@H](Cc1ccccc1)C(=O)N[C@@H](CC(C)C)C(=O)[C@@]1(C)CO1 [Carfilzomib], 27.3.
As to `CCN(CC)CCNC(=O)c1c(C)[nH]c(C=C2C(=O)Nc3ccc(F)cc32)c1C` [Sunitinib] + CC(C)C[C@H](NC(=O)[C@H](CCc1ccccc1)NC(=O)CN1CCOCC1)C(=O)N[C@@H](Cc1ccccc1)C(=O)N[C@@H](CC(C)C)C(=O)[C@@]1(C)CO1 [Carfilzomib], the “cell viability of combination” value stood at 33.2.
Under `CCCCCCCCCCCC1=C(O)C(=O)C=C(O)C1=O` [Embelin] + CC(C)C[C@H](NC(=O)[C@H](CCc1ccccc1)NC(=O)CN1CCOCC1)C(=O)N[C@@H](Cc1ccccc1)C(=O)N[C@@H](CC(C)C)C(=O)[C@@]1(C)CO1 [Carfilzomib] stands 17.7; under `Cc1cc(-n2c(=O)[nH]c(=O)n(C)c2=O)ccc1Oc1ccc(SC(F)(F)F)cc1` [Toltrazuril] + CC(C)C[C@H](NC(=O)[C@H](CCc1ccccc1)NC(=O)CN1CCOCC1)C(=O)N[C@@H](Cc1ccccc1)C(=O)N[C@@H](CC(C)C)C(=O)[C@@]1(C)CO1 [Carfilzomib], 19.3.
Under `CCOC(=O)C1=C(COCCN)NC(C)=C(C(=O)OC)C1c1ccccc1Cl` (stereo not given) [Amlodipine] + CC(C)C[C@H](NC(=O)[C@H](CCc1ccccc1)NC(=O)CN1CCOCC1)C(=O)N[C@@H](Cc1ccccc1)C(=O)N[C@@H](CC(C)C)C(=O)[C@@]1(C)CO1 [Carfilzomib] stands 15.8; under `COc1cc2nccc(Oc3ccc(NC(=O)Nc4cc(C)on4)c(Cl)c3)c2cc1OC` [Tivozanib (AV-951)] + CC(C)C[C@H](NC(=O)[C@H](CCc1ccccc1)NC(=O)CN1CCOCC1)C(=O)N[C@@H](Cc1ccccc1)C(=O)N[C@@H](CC(C)C)C(=O)[C@@]1(C)CO1 [Carfilzomib], 18.1; under `Cc1ccc(NC(=O)c2ccc(CN3CCN(C)CC3)cc2)cc1Nc1nc(-c2cccnc2)cs1` [Masitinib (AB1010)] + CC(C)C[C@H](NC(=O)[C@H](CCc1ccccc1)NC(=O)CN1CCOCC1)C(=O)N[C@@H](Cc1ccccc1)C(=O)N[C@@H](CC(C)C)C(=O)[C@@]1(C)CO1 [Carfilzomib], 28.7.
As to `Cl.OC(c1cc(C(F)(F)F)nc2c(C(F)(F)F)cccc12)C1CCCCN1` (stereo not given) [Mefloquine hydrochloride] + CC(C)C[C@H](NC(=O)[C@H](CCc1ccccc1)NC(=O)CN1CCOCC1)C(=O)N[C@@H](Cc1ccccc1)C(=O)N[C@@H](CC(C)C)C(=O)[C@@]1(C)CO1 [Carfilzomib], the “cell viability of combination” value turned out to be 20.3.
As for `CCN(CC)CCNC(=O)c1c(C)[nH]c(C=C2C(=O)Nc3ccc(F)cc32)c1C.O=C(O)CC(O)C(=O)O` [Sunitinib malate] + CC(C)C[C@H](NC(=O)[C@H](CCc1ccccc1)NC(=O)CN1CCOCC1)C(=O)N[C@@H](Cc1ccccc1)C(=O)N[C@@H](CC(C)C)C(=O)[C@@]1(C)CO1 [Carfilzomib], the figure is 33.1.
Under `CCC(NC(=O)C(C)NC)C(=O)N1CC(O)CC1Cc1c(-c2[nH]c3cc(F)ccc3c2CC2CC(O)CN2C(=O)C(CC)NC(=O)C(C)NC)[nH]c2cc(F)ccc12` (stereo not given) + CC(C)C[C@H](NC(=O)[C@H](CCc1ccccc1)NC(=O)CN1CCOCC1)C(=O)N[C@@H](Cc1ccccc1)C(=O)N[C@@H](CC(C)C)C(=O)[C@@]1(C)CO1 [Carfilzomib] stands 11.4; under `COc1cc(Nc2ncc(F)c(Nc3ccc4c(n3)N(COP(=O)(O)O)C(=O)C(C)(C)O4)n2)cc(OC)c1OC` [Fostamatinib (R788)] + CC(C)C[C@H](NC(=O)[C@H](CCc1ccccc1)NC(=O)CN1CCOCC1)C(=O)N[C@@H](Cc1ccccc1)C(=O)N[C@@H](CC(C)C)C(=O)[C@@]1(C)CO1 [Carfilzomib], 16.9.
Regarding `CCOc1cc2ncc(C#N)c(Nc3ccc(F)c(Cl)c3)c2cc1NC(=O)C=CCN(C)C` [Pelitinib (EKB-569)] + CC(C)C[C@H](NC(=O)[C@H](CCc1ccccc1)NC(=O)CN1CCOCC1)C(=O)N[C@@H](Cc1ccccc1)C(=O)N[C@@H](CC(C)C)C(=O)[C@@]1(C)CO1 [Carfilzomib], the “cell viability of combination” value was determined as 5.92.
Under `CCN1CCN(Cc2ccc(Nc3ncc(F)c(-c4cc(F)c5nc(C)n(C(C)C)c5c4)n3)nc2)CC1.CS(=O)(=O)O` + CC(C)C[C@H](NC(=O)[C@H](CCc1ccccc1)NC(=O)CN1CCOCC1)C(=O)N[C@@H](Cc1ccccc1)C(=O)N[C@@H](CC(C)C)C(=O)[C@@]1(C)CO1 [Carfilzomib] stands 23.6; under `CC[C@H](C)[C@H]1O[C@]2(CC[C@@H]1C)C[C@@H]1C[C@@H](C/C=C(\C)[C@@H](O[C@H]3C[C@H](OC)[C@@H](O[C@H]4C[C@H](OC)[C@@H](O)[C@H](C)O4)[C@H](C)O3)[C@@H](C)/C=C/C=C3\CO[C@@H]4[C@H](O)C(C)=C[C@@H](C(=O)O1)[C@]34O)O2` [Ivermectin] + CC(C)C[C@H](NC(=O)[C@H](CCc1ccccc1)NC(=O)CN1CCOCC1)C(=O)N[C@@H](Cc1ccccc1)C(=O)N[C@@H](CC(C)C)C(=O)[C@@]1(C)CO1 [Carfilzomib], 20.6; under `C1=C\COCc2cc(ccc2OCCN2CCCC2)Nc2nccc(n2)-c2cccc(c2)COC/1` [Pacritinib] + CC(C)C[C@H](NC(=O)[C@H](CCc1ccccc1)NC(=O)CN1CCOCC1)C(=O)N[C@@H](Cc1ccccc1)C(=O)N[C@@H](CC(C)C)C(=O)[C@@]1(C)CO1 [Carfilzomib], 11.5.
As for `CNCCCC12CCC(c3ccccc31)c1ccccc12.Cl` [Maprotiline HCl] + CC(C)C[C@H](NC(=O)[C@H](CCc1ccccc1)NC(=O)CN1CCOCC1)C(=O)N[C@@H](Cc1ccccc1)C(=O)N[C@@H](CC(C)C)C(=O)[C@@]1(C)CO1 [Carfilzomib], the figure is 16.
